Calls of active or inactive are those of the source. Rule for the calls: active = hit-call score of the fitted dose curve at least 0.9, where 1 is the maximum; inactive = score below 0.9.
Read-out: not listed separately
Experiment: BSK_CASM3C_SRB: Viability Assessment in the BioMAP Diversity Plus: CASM3C Assay (AID 2283050);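 note: total protein by SRB staining as cytotoxicity measure in parallel cultures; cells exposed to compound for 24 h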
Conditions: primary human coronary artery smooth muscle cells
With CCCCCCCCCCCC#N the AC50 was 29.3 µM (active).
For CC(C)CCCCCCCOC(=O)c1ccccc1C(=O)OCCCCCCCC(C)C, the outcome was “inactive”.
In the case of O=[N+]([O-])C=Cc1ccccc1, the AC50 is reported as 20 µM (active).
With O=[N+]([O-])c1ccc(Cl)cc1 the outcome was “inactive”.
With Nc1ccc(-c2ccc(N)c(N)c2)cc1N the outcome was “inactive”.

Read-out: Thrombomodulin, THBD (gene 7056)
Experiment: BSK_CASM3C_Thrombomodulin: BioMAP Diversity Plus: CASM3C Assay for Thrombomodulin Biomarker Activity (AID 2283051);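 note: thrombomodulin protein level measured by ELISA 24 h after dosing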
Conditions: primary human coronary artery smooth muscle cells; actives raise or lower the signal
In the case of CCCCCCCCCCCC#N, the outcome is reported as “inactive”.
In the case of CC(C)CCCCCCCOC(=O)c1ccccc1C(=O)OCCCCCCCC(C)C, the outcome is reported as “inactive”.
For O=[N+]([O-])C=Cc1ccccc1, the AC50 was 20 µM (active).
In the case of O=[N+]([O-])c1ccc(Cl)cc1, the outcome is reported as “inactive”.
In the case of Nc1ccc(-c2ccc(N)c(N)c2)cc1N, the outcome is reported as “inactive”.

Read-out: Tissue Factor, F3 (gene 2152)
Experiment: BSK_CASM3C_TissueFactor: BioMAP Diversity Plus: CASM3C Assay for Tissue Factor Biomarker Activity (AID 2283052);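 note: cell surface tissue factor protein level read by ELISA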
Conditions: primary human coronary artery smooth muscle cells; actives raise or lower the signal
With CCCCCCCCCCCC#N the outcome was “inactive”.
With CC(C)CCCCCCCOC(=O)c1ccccc1C(=O)OCCCCCCCC(C)C the outcome was “inactive”.
With O=[N+]([O-])C=Cc1ccccc1 the AC50 was 20 µM (active).
For O=[N+]([O-])c1ccc(Cl)cc1, the outcome was “inactive”.
With Nc1ccc(-c2ccc(N)c(N)c2)cc1N the AC50 was 11.3 µM (active).

Read-out: Interferon-gamma inducible Protein 10 (IP10), CXCL10 (gene 3627)
Experiment: BSK_hDFCGF_IP10: BioMAP Diversity Plus: hDFCGF Assay for Interferon-gamma inducible Protein 10 (IP10) Biomarker Activity (AID 2283053)
Conditions: primary human foreskin fibroblasts; actives raise or lower the signal
Outline: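 Chemical-treated human skin fibroblasts (primary) were sampled at 24 h for IP-10 by ELISA. Both increases and decreases relative to DMSO were scored.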
In the case of CCCCCCCCCCCC#N, the AC50 is reported as 28.8 µM (active).
With CC(C)CCCCCCCOC(=O)c1ccccc1C(=O)OCCCCCCCC(C)C the outcome was “inactive”.
For O=[N+]([O-])C=Cc1ccccc1, the AC50 was 2.63 µM (active).
In the case of O=[N+]([O-])c1ccc(Cl)cc1, the outcome is reported as “inactive”.
With Nc1ccc(-c2ccc(N)c(N)c2)cc1N the outcome was “inactive”.

Read-out: Urokinase-type plasminogen activator receptor (uPAR), PLAUR (gene 5329)
Experiment: BSK_CASM3C_uPAR: BioMAP Diversity Plus: CASM3C Assay for Urokinase-type plasminogen activator receptor (uPAR) Biomarker Activity (AID 2283054);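 note: cell-surface uPAR protein level quantified by ELISA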
Conditions: primary human coronary artery smooth muscle cells; actives raise or lower the signal
In the case of CCCCCCCCCCCC#N, the outcome is reported as “inactive”.
With CC(C)CCCCCCCOC(=O)c1ccccc1C(=O)OCCCCCCCC(C)C the outcome was “inactive”.
For O=[N+]([O-])C=Cc1ccccc1, the AC50 was 8.89 µM (active).
For O=[N+]([O-])c1ccc(Cl)cc1, the outcome was “inactive”.
In the case of Nc1ccc(-c2ccc(N)c(N)c2)cc1N, the outcome is reported as “inactive”.

Read-out: Vascular cell adhesion molecule 1 (VCAM1), VCAM1 (gene 7412)
Experiment: BSK_CASM3C_VCAM1: BioMAP Diversity Plus: CASM3C Assay for Vascular cell adhesion molecule 1 (VCAM1) Biomarker Activity (AID 2283055);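 note: VCAM-1 protein level quantified by ELISA on the cells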
Conditions: primary human coronary artery smooth muscle cells; actives raise or lower the signal
With CCCCCCCCCCCC#N the AC50 was 20.6 µM (active).
For CC(C)CCCCCCCOC(=O)c1ccccc1C(=O)OCCCCCCCC(C)C, the outcome was “inactive”.
In the case of O=[N+]([O-])C=Cc1ccccc1, the AC50 is reported as 8.66 µM (active).
In the case of O=[N+]([O-])c1ccc(Cl)cc1, the outcome is reported as “inactive”.
For Nc1ccc(-c2ccc(N)c(N)c2)cc1N, the AC50 was 10 µM (active).

Read-out: Collagen III, COL3A1 (gene 1281)
Experiment: BSK_hDFCGF_CollagenIII: BioMAP Diversity Plus: hDFCGF Assay for Collagen III Biomarker Activity (AID 2283056)
Conditions: primary human foreskin fibroblasts; actives raise or lower the signal
Outline: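 Human foreskin primary fibroblasts were exposed to test chemicals for 24 h, after which collagen III was quantified by ELISA. Activity was fitted bidirectionally against DMSO as negative control and baseline.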
For CCCCCCCCCCCC#N, the outcome was “inactive”.
In the case of CC(C)CCCCCCCOC(=O)c1ccccc1C(=O)OCCCCCCCC(C)C, the outcome is reported as “inactive”.
With O=[N+]([O-])C=Cc1ccccc1 the AC50 was 33.1 µM (active).
With O=[N+]([O-])c1ccc(Cl)cc1 the outcome was “inactive”.
For Nc1ccc(-c2ccc(N)c(N)c2)cc1N, the AC50 was 20 µM (active).
